D1 antagonist: blocks dopamine activation of the human D1 receptor; P21728; activity change, negative = inhibition, % at 10 µM; hit rate 3.2% among 360,000; AID 504652; HEK293 TREx D1 cells, calcium flux, dopamine EC80; active compounds read low; in the data active means activity change below about -30%; further: on the % scale 0 is the no-effect control and ±100 the full control effect
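Antagonism measured as reduced calcium response to an EC80 dopamine addition following 180 s compound pre-read; cells were inducible HEK293 Trex D1 plated overnight at 30 C, read kinetically at 1 cycle/sec.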
DRD3 agonist: agonists of human D3 dopamine receptor | P35462 | D3R DiscoveRx beta-arrestin cells, luminescence, 90 min | max activation, % | hit rate 0.58% among 410,000 | AID 652048; in the data active means max activation above about 30%; further: 0% is about no effect
Target sequence (P35462 whole entry, looked up): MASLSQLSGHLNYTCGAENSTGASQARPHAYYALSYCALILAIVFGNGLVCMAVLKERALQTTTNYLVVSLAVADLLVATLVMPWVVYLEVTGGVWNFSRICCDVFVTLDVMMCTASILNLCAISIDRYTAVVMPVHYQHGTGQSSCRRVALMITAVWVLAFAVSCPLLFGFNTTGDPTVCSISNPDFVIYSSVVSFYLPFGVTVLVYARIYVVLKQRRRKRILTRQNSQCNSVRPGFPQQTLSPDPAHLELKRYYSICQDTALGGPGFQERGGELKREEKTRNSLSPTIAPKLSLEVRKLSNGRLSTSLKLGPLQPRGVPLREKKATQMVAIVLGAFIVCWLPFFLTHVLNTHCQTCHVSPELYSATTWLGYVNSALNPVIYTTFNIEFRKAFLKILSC
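Agonist-mode cell screen: cells plated at 1500/well and incubated overnight at 37 °C, then exposed to library compounds for 90 min at 37 °C. Detection reagent was added for 30–60 min at room temperature, and luminescence was read.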
D1 ag: human D1 receptor agonism | P21728 | HEK293 T-REx D1 cells, calcium flux, agonist mode | activation, % at 2 µM | hit rate 1% among 360,000 | AID 504660; in the data active means activation above about 30%; further: 0% is about no effect
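Inducible HEK293 T-REx D1 cells, force-coupled to calcium signalling, were plated at 4000 cells/well with tetracycline and held overnight at 30 C. After no-wash calcium dye loading, compound-evoked calcium rise over 180 s flagged agonists.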
D1 potentiator: enhances dopamine response at the human D1 receptor. HEK293 TREx D1 cells, calcium flux, dopamine EC20 potentiation. potentiation, % at 10 µM. hit rate 0.036% among 360,000. AID 504651; in the data active means potentiation above about 30%; further: 0% is about no effect
DRD3 antagonist: D3 dopamine receptor (human) antagonism. max response, negative = inhibition, %. AID 652054. D3R cells, DiscoveRx beta-arrestin luminescence, antagonist mode; active compounds read low. hit rate 2.5% among 360,000. P35462; in the data active means max response below about -50%; inconclusive means no clear call, values can overlap the other calls; further: on the % scale 0 is the no-effect control and ±100 the full control effect
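Cells plated overnight at 1500 cells/well, then exposed to library compounds with dopamine controls for 90 minutes at 37 degrees C. DiscoveRx reagent added for 30–60 minutes at room temperature; luminescence read, quantitative HTS format.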
* marks the source's active call; other numbers are inactive results; u = inconclusive; x = no result shown; ! = a repeat was not active. Compounds with a hit are over-represented: about 6% of the library has one in this group of screens.

SMILES | D1 antagonist | DRD3 agonist | D1 ag | D1 potentiator | DRD3 antagonist
COCc1cc(C)nc2sc3c(c12)NC(c1ccc(O)cc1)N(c1ccc(OC)cc1)C3=O (centres undefined) | -1 | 2 | 2 | 10 | x
CC1CN(CCOCCOc2ccccc2-c2ccccc2)CC(C)O1 (centres undefined) | 0 | -20 | 1 | 1 | -21
O=S(=O)(c1ccc(Br)cc1)N1CCn2cccc2C1c1ccc(Br)cc1 (centres undefined) | x | 3 | 1 | 0 | x
CC(=O)N1CCCc2cc(S(=O)(=O)N3CCCC(C(=O)NCc4ccccc4)C3)ccc21 (centres undefined) | -30*! | 2 | 8 | -2 | 18
Cc1cn2c(=O)cc(COC(=O)c3cccc(NC(=O)c4ccc(C(C)(C)C)cc4)c3)nc2s1 | -3 | 12 | 2 | 0 | x
O=[N+]([O-])c1ccc(Nc2c3ccccc3nc3ccccc23)cc1 | -4 | 3 | 0 | -4 | 3
CCOc1ccc(CNC(=O)CCS(=O)(=O)c2cc3c4c(c2)CCN4C(=O)CC3)cc1OC | -11 | -11 | 2 | -3 | x
COc1ccc(NC(=O)C2=C(C)Nc3nc(SCc4ccc(Cl)cc4)nn3C2c2cccc(OC)c2OC)cc1 (centres undefined) | 5 | 4 | 4 | 1 | x
COc1ccc(N/C(N)=N/c2nc(C)cc(C)n2)cc1 | x | 2 | x | x | 17
Cc1onc(-c2ccccc2)c1C(=O)NC(=S)Nc1sc2c(c1C#N)CCC(C)C2 (centres undefined) | 13 | 35* | 3 | -8 | 3
CCOC(=O)C1CCN(Cc2cn3c(-c4ccc(OC)cc4)nnc3s2)CC1 | -6 | -14 | 0 | 1 | x
CC(=O)NCCNC(=O)c1ccc2c(=O)n(CCc3ccccc3)c(=O)[nH]c2c1 | -67* | -2 | 0 | -2 | x
Cc1ccc(-c2ccc(SCC(=O)NC3CCCC3)nn2)cc1 | -31* | 7 | 3 | -3 | 24
CC(C)c1nc2c(s1)CCc1onc(-c3ccc(Cl)cc3)c1-2 | -9 | 32* | 2 | -2 | 41
Cc1c(Cl)cccc1NC(=O)Nc1nnc(N(C)C2CCCCC2)s1 | 0 | 3 | 0 | -2 | x
Cc1cccc(N(CC(=O)Nc2ccccc2C(F)(F)F)S(=O)(=O)c2ccccc2)c1C | -6 | -20 | -3 | 1 | x
CC(C)c1ccc(OCC(=O)Nc2ccc3oc(=O)ccc3c2)cc1 | -20 | -2 | 8 | -4 | -8
CN(C)c1ccc(CN2CCc3nc(N4CCN(c5ccccn5)CC4)ncc3C2)cc1 | -6 | -21 | -1 | 0 | x
CCC(NC(=S)NCc1ccc(F)cc1)c1ccccc1 (centres undefined) | -7 | -15 | 40* | -1 | -26
COCCN(C(=O)c1cccc(-n2cnnn2)c1)c1c(N)n(CC(C)C)c(=O)[nH]c1=O | -40* | 0 | -1 | -6 | -9
COc1ccc(CCNc2ncnc3sccc23)cc1OC | -39* | 9 | 25 | -3 | 15
CCCNc1c(NS(=O)(=O)c2ccc(Cl)s2)c(=O)oc2ccccc12 | -3 | 3 | 2 | -7 | -5
C=CCc1c(C)nc2c(-c3ccccc3)cnn2c1N1CCOCC1 | -32* | 10 | 1 | -8 | 43
Cc1ccc(CNC(=O)CN(c2cccc([N+](=O)[O-])c2)S(=O)(=O)c2ccccc2)cc1 | -5 | -1 | 1 | 9 | 12
Cc1ccc(N2CCN(CC3CC=CCC3)CC2)cc1 (centres undefined) | -24 | -39 | 1 | -11 | -141*
SMILES | D1 antagonist | DRD3 agonist | D1 ag | D1 potentiator | DRD3 antagonist
O=C(CSc1nccc(=O)[nH]1)Nc1ccc(Oc2ccccc2)cc1 | -57* | 4 | 2 | -10 | 7
Oc1c(C(c2ccccc2Cl)N2CCCC2)ccc2cccnc12 (centres undefined) | 6 | -7 | 5 | 3 | -53*
Cc1oc(-c2ccccc2Cl)nc1CN1CCCCC1c1cccnc1 (centres undefined) | -32* | 1 | -1 | -8 | -13
CN(C)/C=C(\C#N)C(=O)c1cccc(Oc2ccc(Br)cc2)c1 | -2 | 3 | 5 | -5 | 19
CCOc1ccccc1CNC(=O)Cn1cc2c(n1)-c1c(oc(C(=O)N3CCCC3)c1C)CC2 | -2 | 6 | 3 | -6 | x
O=C(c1ccc(Cn2ccc([N+](=O)[O-])n2)cc1)N1CCN(Cc2ccccc2)CC1 | -6 | -11 | 2 | -3 | -19
O=C(NC(=O)c1ccccc1F)OCc1ccc(Cl)cc1Cl | 7 | 2 | 6 | -3 | 38
Cn1c2cc(C#N)sc2c2cnn(Cc3ccccc3F)c(=O)c21 | 12 | x | 0 | 0 | x
COc1ccccc1CNC(=O)c1cc(C)nc2ccccc12 | -31* | 23 | 1 | -3 | 1
COc1ccccc1N1CCN(Cc2c[nH]c3ccccc23)CC1 | 5 | -24 | 12 | -3 | -80*
CC(C)CCn1c(=O)c2ccccc2n2c(CN3CCOCC3)nnc12 | 38 | -8 | 0 | -2 | -54*
CCc1ccc(/C=C2/SC(=S)N(CCC(=O)Nc3cccc(C(=O)O)c3)C2=O)cc1 | 9 | -9 | 68* | 2 | 12
Cc1cc(C(=O)NCc2ccccc2Cl)n(-c2ccccc2)n1 | -38* | 4 | 1 | -3 | 1
CC1(Oc2ccc(Cl)cc2)CCN(Cc2ccc(-c3ccccn3)cc2)C1 (centres undefined) | x | -9 | x | x | -121*
CC(=O)Nc1ccn(C2COC(COC(=O)c3ccccc3)O2)c(=O)n1 (centres undefined) | x | -5 | x | x | x
Clc1ccc(Cc2nc(-c3ccncc3)no2)cc1 | -36* | -2 | 11 | 1 | 5
CCC(C)NC(=O)c1cc(CC(C)C)on1 (centres undefined) | -30* | -3 | 2 | 1 | 8
COc1cc(C(=O)NC2CCN(Cc3ccccc3)CC2)cc(Cl)c1OC | -1 | -19 | 9 | -8 | -99*
CCCCNC(=O)c1cccc(NC(=O)c2nsc3ccccc23)c1 | 2 | -6 | 3 | -1 | x
Cc1cccc(C)c1Nc1c(-c2ccc(Cl)s2)nc2ncccn12 | 6 | -9 | 9 | 0 | x
COc1cc(OC)cc(C(=O)N2CCC(N3CCN(c4ccccc4)CC3)CC2)c1 | 11 | 8 | 0 | -3 | -63*
OC(COc1cc(Cl)c(Cl)cc1Cl)CN1CCN(c2ncccn2)CC1 (centres undefined) | 0 | 16 | 11 | -8 | u
CCOC(=O)CSc1nnc(NCC(=O)OC)c(=O)[nH]1 | -2 | -14 | -2 | -2 | -56*
CCOC(=O)c1c(-c2ccccc2)csc1NC(=O)/C(C#N)=C/c1ccc(O)c(OC)c1 | -11 | 3 | 89* | 4 | -9
N#CC(C#N)=C1C=CC=CN1/C(=C\c1ccco1)C(=O)c1ccc(Cl)cc1 | -52* | -6 | 3 | -11 | -108*
Cc1onc(-c2ccccc2Cl)c1C(=O)NCc1ccccn1 | 2 | 2 | 3 | 1 | -58*

Screens from PubChem.
